Laboratory results published in the supplement of paper PMC9948646.
Unmarked numbers belong to inactive results.

system: gramicidin D channels in DC22:1PC lipid vesicles (bilayer-modifying potency); experiment: initial Tl+ fluorescence quench rate relative to no-drug control (NormRate, gramicidin monomer-dimer shift) (ratio (fold of control)); higher = stronger bilayer-modifying effect (equilibrium shifted toward conducting dimers), active = 1.5 or more; conditions: 10 µM; lipid concentration 50 µM; temperature: 25 °C
Protocol: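 Stopped-flow fluorescence quench assay: ANTS-loaded DC22:1PC large unilamellar vesicles doped with gramicidin D (1:2000), 50 µM lipid, equilibrated 10 min with 10 µM drug (0.1% DMSO), mixed with Tl+ quench buffer at 25°C. Initial quench rate (Tl+ influx) was fitted with a modified stretched exponential and normalised to the no-drug control rate (NormRate); duplicates from two independent LUV preparations (triplicates for 7 drugs).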

Question: With `[H]/N=C(\N)N[C@H]1[C@@H](O)[C@@H](O)[C@H](O[C@H]2O[C@H](C)[C@](O)(C=O)[C@H]2O[C@H]2O[C@@H](CO)[C@@H](O)[C@@H](O)[C@@H]2NC)[C@@H](N/C(N)=N/[H])[C@H]1O` as the compound, how does the “initial Tl+ fluorescence quench rate” value read?
Answer: 1.05

Question: For `COc1ccc(-c2cncc3ccc(C(=O)NCCCn4ccnc4)nc23)cc1`, which “initial Tl+ fluorescence quench rate” value is on record?
Answer: 1.03

Question: For `Clc1ccc(-n2cc(COc3ccnc4ccccc34)nn2)cc1`, which “initial Tl+ fluorescence quench rate” value is on record?
Answer: 1.13

Question: How did the “initial Tl+ fluorescence quench rate” value turn out when `O=C([C@@H](c1ccc(Cl)cc1)c1cccnc1)N1CCN(c2ccc(C(F)(F)F)cc2)CC1` was run?
Answer: 10.5 (active)

Question: For `Cc1ncc(-c2ccnc(Nc3ccc(S(C)(=O)=O)cc3)n2)n1C(C)C`, which “initial Tl+ fluorescence quench rate” value is on record?
Answer: 1.03

Question: With `O=[N+]([O-])c1cn2c(n1)OC[C@@H](OCc1ccc(OC(F)(F)F)cc1)C2` as the compound, how does the “initial Tl+ fluorescence quench rate” value read?
Answer: 1.38

Question: `CC(C)NCC(=O)Nc1cccc(C(=O)Nc2cccc(C(F)(F)F)c2)c1` was tested. Which “initial Tl+ fluorescence quench rate” value did it give?
Answer: 1.37

Question: Which “initial Tl+ fluorescence quench rate” value does the source give for `COc1ccc(OC)c(NCc2ccc3nc(N)nc(N)c3c2Cl)c1` here?
Answer: 1.54 (active)

Question: How did the “initial Tl+ fluorescence quench rate” value turn out when `CCCc1ccc(S(=O)(=O)Nc2ccc(CN3CCN(CC4CC4)CC3)cc2)cc1` was run?
Answer: 1.42

Question: With `CC[C@H](Sc1nc2ccccc2o1)C(=O)Nc1nnc(C)s1` as the compound, how does the “initial Tl+ fluorescence quench rate” value read?
Answer: 1.3

Question: Which “initial Tl+ fluorescence quench rate” value does the source give for `Clc1ccc(Cl)c(CO[C@H]2CCCC[C@@H]2n2ccnc2)c1` here?
Answer: 1.09

Question: How did the “initial Tl+ fluorescence quench rate” value turn out when `COc1ccc2nc(C)cc(OCC(=O)NCc3ccccc3)c2c1` was run?
Answer: 1.06

Question: `COc1ccc2nc(C)cc(OCC(=O)Nc3ccccc3OC)c2c1` was tested. Which “initial Tl+ fluorescence quench rate” value did it give?
Answer: 1.11

Question: Which “initial Tl+ fluorescence quench rate” value does the source give for `CNC(=O)[C@@H]1Cc2c([nH]c3cc(Cl)ccc23)C2(CCN(CCc3ccccc3)CC2)N1` here?
Answer: 2.52 (active)

Question: With `Oc1c(I)cc(I)c2cccnc12` as the compound, how does the “initial Tl+ fluorescence quench rate” value read?
Answer: 1.47

Question: How did the “initial Tl+ fluorescence quench rate” value turn out when `O=C(OCc1ccccc1)N1CCC(c2cc(-c3ccncc3)c(-c3ccc(F)cc3)[nH]2)CC1` was run?
Answer: 2.36 (active)

Question: Which “initial Tl+ fluorescence quench rate” value does the source give for `Cc1nnc(NC(=O)c2cn(-c3ccccc3)nc2-c2ccccc2C)o1` here?
Answer: 1.02

Question: How did the “initial Tl+ fluorescence quench rate” value turn out when `CNC(=O)[C@H]1Cc2ccccc2N1C(=O)Cc1ccc(F)cc1` was run?
Answer: 1.04

Question: `O=C(NC1CC1)c1ccc(N2CCC(Cc3ccccc3)CC2)nc1` was tested. Which “initial Tl+ fluorescence quench rate” value did it give?
Answer: 1.43

Question: `CN1CCN(c2cc(-c3ccc(F)cc3)nc(-c3ccncc3)n2)CC1` was tested. Which “initial Tl+ fluorescence quench rate” value did it give?
Answer: 1.18

Question: With `COc1ccc(C2=NN(C3CCCCCC3)C(=O)C2(C)C)cc1OCc1ccccn1` as the compound, how does the “initial Tl+ fluorescence quench rate” value read?
Answer: 1.8 (active)

Question: `c1ccc(Oc2ccc(-c3cc(C4CCOCC4)[nH]n3)cc2)cc1` was tested. Which “initial Tl+ fluorescence quench rate” value did it give?
Answer: 3.48 (active)

Question: `COc1ccc(CCN2CCC(NCc3cccc(N(C)C)c3)CC2)cc1` was tested. Which “initial Tl+ fluorescence quench rate” value did it give?
Answer: 1.07

Question: `OCc1ccc(-c2cncc(Nc3cccc(Cl)c3)c2)cc1` was tested. Which “initial Tl+ fluorescence quench rate” value did it give?
Answer: 2.64 (active)

Question: Which “initial Tl+ fluorescence quench rate” value does the source give for `COc1cccc(-n2nnnc2S(=O)(=O)Cc2ccccc2)c1` here?
Answer: 1.07

Question: With `O=C1N(Cc2cc3ccccc3s2)C[C@H]2CN(Cc3ccccc3)CCN12` as the compound, how does the “initial Tl+ fluorescence quench rate” value read?
Answer: 2.35 (active)

Question: `Cc1cccc(Cn2ccc(NC(=O)c3ccc4c(c3)OCO4)n2)c1` was tested. Which “initial Tl+ fluorescence quench rate” value did it give?
Answer: 1.35

Question: Which “initial Tl+ fluorescence quench rate” value does the source give for `Cc1cc2ccccc2n1CC(=O)N1C[C@@H](C(=O)N2CCCCC2)Oc2ccccc21` here?
Answer: 1.72 (active)

Question: With `COc1cc(OC)cc(C(=O)NC[C@@H]2Cc3cc(Cl)cc(-c4ccncc4)c3O2)c1` as the compound, how does the “initial Tl+ fluorescence quench rate” value read?
Answer: 2.47 (active)

Question: Which “initial Tl+ fluorescence quench rate” value does the source give for `COc1cccc(NC(=O)c2c(NC(=O)c3cccnc3)sc3c2CCC3)c1` here?
Answer: 1.55 (active)

Question: For `Cc1cc(C)n2nc(C(=O)Nc3cc(C(F)(F)F)ccc3N3CCOCC3)nc2n1`, which “initial Tl+ fluorescence quench rate” value is on record?
Answer: 1.17

Question: For `O=C(Nc1cccc(-c2ccc(NCCCN3CCCC3)nc2)c1)c1ccccc1`, which “initial Tl+ fluorescence quench rate” value is on record?
Answer: 1.2

Question: How did the “initial Tl+ fluorescence quench rate” value turn out when `Cc1cnc(N2CCN[C@@H](Cc3ccccc3)C2)nc1Oc1ccc(-n2ccnc2)cc1` was run?
Answer: 1.72 (active)

Question: `Clc1cccc(CO[C@H]2CCc3ccccc3[C@@H]2n2ccnn2)c1` was tested. Which “initial Tl+ fluorescence quench rate” value did it give?
Answer: 1.37

Question: With `COc1ccccc1[C@H](C)NCC(=O)Nc1cc(C(F)(F)F)ccc1Cl` as the compound, how does the “initial Tl+ fluorescence quench rate” value read?
Answer: 1.17

Question: `Cc1cc(C)n(-c2ccc(NC(=O)C3CCN(Cc4cnc(C)s4)CC3)cc2)n1` was tested. Which “initial Tl+ fluorescence quench rate” value did it give?
Answer: 1.01

Question: How did the “initial Tl+ fluorescence quench rate” value turn out when `CC(C)(C)CN1C(=O)C(c2ccccc2)(c2ccccc2)N=C1N` was run?
Answer: 2.96 (active)

Question: For `CC[C@@H]([C@H](C)O)n1ncn(-c2ccc(N3CCN(c4ccc(OC[C@@H]5CO[C@@](Cn6cncn6)(c6ccc(F)cc6F)C5)cc4)CC3)cc2)c1=O`, which “initial Tl+ fluorescence quench rate” value is on record?
Answer: 7.69 (active)
